Bioassay records deposited in PubChem by several laboratories.
Shown are actives, neighbours in structure and some others; about 2.9% of the full set was active somewhere.
Mcl1 Bid PPI: disrupts binding of human Mcl-1 to Bid peptide; Q07820; TR-FRET Mcl-1/Bid-Dy647 peptide binding, 1536-well; inhibition, % at 21.7 µM; 220,000 tested, 0.97% active;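 active means compounds that cut the binding signal by more than half at the single screening dose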;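 further: His-tagged Mcl-1 with europium anti-His antibody binding Bid BH3 peptide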
Target sequence (Q07820 whole entry, looked up): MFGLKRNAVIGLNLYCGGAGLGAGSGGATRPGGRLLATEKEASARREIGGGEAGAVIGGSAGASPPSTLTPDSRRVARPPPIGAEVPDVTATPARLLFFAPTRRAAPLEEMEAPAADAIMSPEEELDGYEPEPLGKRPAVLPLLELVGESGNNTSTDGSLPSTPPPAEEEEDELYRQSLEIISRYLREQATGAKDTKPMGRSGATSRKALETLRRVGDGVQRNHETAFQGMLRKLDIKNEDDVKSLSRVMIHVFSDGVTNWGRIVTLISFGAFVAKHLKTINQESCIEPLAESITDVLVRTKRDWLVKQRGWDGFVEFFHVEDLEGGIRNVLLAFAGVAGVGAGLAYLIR
Pf gametocyte: kills late stage P. falciparum gametocytes; P. falciparum stage V gametocytes, ATP luminescence, 24 h; inhibition, % at 10.9 µM; 150,000 tested, 0.065% active;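 active means inhibition above the mean plus 3 SD of compounds within the control limits, set per campaign, cut at about 38% in these data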
14-3-3 Bad inh: disrupts binding of bovine 14-3-3 zeta to phospho-Bad peptide; 220,000 tested, 0.71% active; P63103; TR-FRET 14-3-3zeta/Dy647-pBad peptide displacement, 1 h; inhibition, % at 21.7 µM;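 active means inhibition above about 70%, limit read from the data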
Target sequence (P63103 whole entry, looked up): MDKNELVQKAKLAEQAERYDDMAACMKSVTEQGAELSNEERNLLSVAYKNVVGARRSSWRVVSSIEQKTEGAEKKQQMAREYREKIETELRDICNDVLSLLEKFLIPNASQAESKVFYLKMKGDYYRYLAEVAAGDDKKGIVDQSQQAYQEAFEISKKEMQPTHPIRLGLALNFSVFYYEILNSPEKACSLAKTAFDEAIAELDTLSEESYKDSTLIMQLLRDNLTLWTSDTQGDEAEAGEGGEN
Mcl1-Noxa inh: Mcl-1/Noxa interaction inhibition | Q07820 | TR-FRET Mcl-1/Noxa peptide binding, 2 h | inhibition, % at 21.7 µM | 220,000 tested, 1.5% active | AID 1022;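 active means compounds that cut the protein-peptide binding signal by more than 50% relative to plate controls in a single-dose test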;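 further: His-tagged Mcl-1 with rhodamine Noxa BH3 peptide and terbium anti-His antibody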
Hck Nef HTS: human Hck-Nef kinase inhibition; Recombinant Hck-YEEI plus Nef, Z-Lyte FRET kinase assay; inhibition, % at 20 µM; 220,000 tested, 0.68% active;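 active means Hck-Nef kinase inhibition above about 50%, limit read from the data; inactive means inhibition below that limit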
Bim-Mcl-1: disrupts Bim peptide binding to human Mcl-1. 190,000 tested, 0.1% active. Q07820. AID 1009. Bead-based flow cytometry, Bim peptide-Mcl-1 binding. inhibition, % at 10 µM; in the data active means inhibition above about 40%
Large screens that a line does not name were inactive; [ ] = another dose, or the depositor's remark.

CCN(CC)C(=O)CSc1nnc(-c2cccnc2)n1CCc1ccccc1	Mcl1-Noxa inh 61.0 (no result: Pf gametocyte)
CCOC(=O)CSC1=N/C(=C\c2ccc(OC)c(OC)c2)C(=O)N1C	14-3-3 Bad inh 74[fluorescence artefact?]
Clc1ccc(SCc2cc(-c3ccc(Cl)cc3)on2)cc1	none
COc1ccc(C2CC(c3ccccc3)Nc3nc(N)nn32)cc1 (centres undefined)	Mcl1 Bid PPI 71 (no result: Pf gametocyte)
CN(C)CCCCOc1ccccc1-c1ccccc1	Mcl1 Bid PPI 73.0
COc1cc(N2CCCC2)c(OC)cc1/C=C(/C#N)c1ccc(Br)cc1	none (no result: Bim-Mcl-1)
O=C(O)C1OC(Oc2c(-c3ccc(O)c(O)c3)oc3cc(O)cc(O)c3c2=O)C(O)C(O)C1O (centres undefined)	Mcl1-Noxa inh 52.8 (no result: Pf gametocyte)
CCc1[nH]c(=S)c(C#N)c2c1CCCC2	Mcl1-Noxa inh 59.0
O=C(Nc1cccc(C(F)(F)F)c1)C1CCCN(S(=O)(=O)c2cnc[nH]2)C1 (centres undefined)	none
NC(=O)[C@@H]1[C@@H]2C(=O)N(c3ccc(F)cc3)C(=O)[C@@H]2[C@H]2C=Cc3ccccc3N21	none (no result: Bim-Mcl-1)
Cc1ccc(CNc2nc(C)nc3sc4c(c23)CCC4)cc1	Mcl1 Bid PPI 91.2 (no result: Pf gametocyte)
O=C(CNC(=O)c1ccco1)NCC(=O)OCc1ccccc1Br	Bim-Mcl-1 43.0 (no result: Pf gametocyte)
Fc1ccc(-c2cc3nc(-c4ccccc4)cc(N4CCN(CCN5CCOCC5)CC4)n3n2)cc1	none (no result: Pf gametocyte)
O=c1c2ccccc2nnn1CSc1nnc(-c2cccc(S(=O)(=O)N3CCCCC3)c2)o1	none (no result: Pf gametocyte)
O=C(CSc1cccc[n+]1[O-])Nc1cc2c(cc1Cl)C(=O)c1ccccc1C2=O	Mcl1 Bid PPI 81, 14-3-3 Bad inh 99[fluorescence artefact?], Mcl1-Noxa inh 85
CC(=O)Nc1cccc(C(=O)/C=C/c2ccc(/C=C/C(=O)c3cccc(NC(C)=O)c3)cc2)c1	Mcl1 Bid PPI 58.9
Cc1ccc([N+](=O)[O-])cc1NC(=O)Cc1cccs1	Mcl1-Noxa inh 55.6
O=C(OC1CCOC1=O)c1ccc(S(=O)(=O)N2CCCCCC2)cc1 (centres undefined)	none
COc1cc2c(c(OC)c1O)C(=O)CO2	none (no result: Pf gametocyte, Bim-Mcl-1)
CC(C)(C)C(=O)NCCN1C(=O)S/C(=C\c2ccc([N+](=O)[O-])cc2)C1=O	none
O=C(CC1Sc2ccccc2NC1=O)OCc1cc(=O)oc2cc(O)ccc12 (centres undefined)	Mcl1-Noxa inh 95
COc1ccccc1N(C)S(=O)(=O)c1ccc(C(=O)OCC(N)=O)cc1	Bim-Mcl-1 44
Cc1ccc(C)c(NS(=O)(=O)c2ccc3[nH]c(=O)[nH]c3c2)c1	none (no result: Bim-Mcl-1)
Oc1cccc(/C=N/Nc2nn3cnnc3c3ccccc23)c1	none (no result: Bim-Mcl-1)
Cc1ccc(Nc2cc(C)c3c(O)cccc3n2)cc1C	Mcl1-Noxa inh 54 (no result: Bim-Mcl-1)
COc1ccc(NC(=O)CN(C)C(C)C(=O)N2CCCCC2)cc1 (centres undefined)	Mcl1 Bid PPI 56.3
CCCN=C1N/C(=C\c2ccco2)C(=O)N1c1ccccc1	none (no result: Pf gametocyte)
CCOc1ccc(/C=N/NC(=O)c2nnn(-c3nonc3N)c2COc2ccc(F)cc2)cc1	none (no result: Bim-Mcl-1)
Cc1cc(CNC(=O)C2(C(F)(F)F)C/C(=C\CCO)CCCO2)nn1C (centres undefined)	none (no result: Mcl1 Bid PPI, 14-3-3 Bad inh, Mcl1-Noxa inh, Hck Nef HTS, Bim-Mcl-1)
Cc1cc(C)c(NC(=O)C2c3ccccc3Oc3ccccc32)c(C)c1	none
CN(C)c1ccc(NC(=O)c2ccc3c(c2)nnn3C)cc1	Mcl1-Noxa inh 61
O=C(CNC(=O)c1cccs1)NCC(=O)OCc1ccccc1Br	none
Cc1cc(NC(=O)CCl)n(-c2nc3ccccc3s2)n1	Hck Nef HTS 59
COc1cc(N2CCCC2)c(OC)cc1/C=C(/C#N)c1ccc(F)cc1	Mcl1-Noxa inh 72.1 (no result: Pf gametocyte)
CCn1c(/N=C/c2ccccc2NS(=O)(=O)c2ccc(C)cc2)nc2ccccc21	none (no result: Pf gametocyte)
c1ccc(Cn2c(-c3ccco3)nc3nc4ccccc4nc32)cc1	none (no result: Pf gametocyte)
O=C(N/N=C/c1ccc2ncccc2c1)c1ccco1	Mcl1-Noxa inh 52.4
CCOc1ccc(NS(=O)(=O)c2ccc(NC(=O)c3cccnc3)c(OC)c2)cc1	none
Cc1cc(C)cc(C(=O)Nc2ccc(N3CCCC3)cc2)c1	Mcl1-Noxa inh 67
COC(=O)CSc1ncnc2c1sc1nc(-c3ccco3)c3c(c12)CC(C)(C)OC3	Mcl1-Noxa inh 75.8 (no result: Pf gametocyte, 14-3-3 Bad inh)
CN(c1ccccc1)S(=O)(=O)c1cccc(NC(=O)CN2CCc3ccccc3C2)c1	none
O=C(CC(Nc1ccc(Cl)cc1)C(=O)O)c1ccccc1 (centres undefined)	none (no result: Pf gametocyte)
CCOC(=O)CN(C(=O)CSc1nnc(COc2ccc(OC)cc2)n1CC)c1ccccc1	none (no result: Bim-Mcl-1)
CC(C)(C)C(=O)OC/C(N)=N/OC(=O)c1ccc(Cl)cc1	14-3-3 Bad inh 91 (no result: Bim-Mcl-1)
CC(=O)Nc1ccc(NC2=C(Cl)C(=O)c3ccccc3C2=O)cc1	none
CCS(=O)(=O)c1ccc(N)cc1	none
c1ccc(C(CN2CCOCC2)c2ccccc2)cc1	14-3-3 Bad inh 84.4
Cc1ccc(C)c(OCC(=O)N/N=C\c2cccn2C)c1	none
O=C(Nc1cc(Cl)ccc1N1CCOCC1)c1ccc(N2CCCCC2)c([N+](=O)[O-])c1	none (no result: Mcl1 Bid PPI, 14-3-3 Bad inh, Mcl1-Noxa inh, Hck Nef HTS, Bim-Mcl-1)
CCOc1cc(C(=O)Nc2ccc(N3CCOCC3)cc2)cc(Br)c1OC	Mcl1-Noxa inh 60.9
CC#C[C@]1(O)CC[C@H]2[C@@H]3CCC4=CC(=O)CCC4=C3[C@@H](c3ccc(N(C)C)cc3)C[C@@]21C	Mcl1-Noxa inh 67 (no result: Pf gametocyte)
COc1ccc(OCCCNCCc2ccccc2)cc1	none
CC(C)Cn1c(N)c(C(=O)COC(=O)c2ccccc2Cl)c(=O)n(C)c1=O	Mcl1-Noxa inh 61
O=C(OC(C(=O)NCc1ccco1)C(OC(=O)c1ccccc1)C(=O)NCc1ccco1)c1ccccc1 (centres undefined)	none
Cc1cc(/C=C2\SC(=S)NC2=O)c(C)n1C1CC1	none
O=C(O)c1cnn2c(-c3ccccc3)ccnc12	none (no result: Mcl1 Bid PPI, 14-3-3 Bad inh, Mcl1-Noxa inh, Hck Nef HTS, Bim-Mcl-1)
CCOC(=O)c1c(NC(=O)c2ccccc2N(C)S(=O)(=O)c2ccccc2)sc2c1CCCC2	Bim-Mcl-1 53.0
C=C(C(=O)c1ccccc1)C(C(=C)C(=O)c1ccccc1)c1ccc(OC)cc1	Mcl1 Bid PPI 69 (no result: Bim-Mcl-1)
CN1CCN(c2ccc([N+](=O)[O-])cc2NC(=O)c2ccccc2)CC1	14-3-3 Bad inh 77 (no result: Pf gametocyte)
O=C(c1ccco1)[C@@H]1[C@@H]2C(=O)N(c3ccc(F)cc3)C(=O)[C@@H]2[C@H]2C=Cc3ccccc3N21	14-3-3 Bad inh 89[fluorescence artefact?], Mcl1-Noxa inh 73
O=C(O)C1C2CCC(O2)C1C(=O)Nc1cccc(Cl)c1 (centres undefined)	none (no result: Mcl1 Bid PPI, 14-3-3 Bad inh, Mcl1-Noxa inh, Hck Nef HTS, Bim-Mcl-1)
CC(=O)c1ccc(NC(=S)NCC(c2ccco2)N2CCCC2)cc1 (centres undefined)	none
Oc1c(C(c2ccc(Cl)cc2)N2CCCC2)cc(Cl)c2cccnc12 (centres undefined)	Mcl1 Bid PPI 73
COc1ccc(Nc2cc(C)c3c(O)cccc3n2)cc1	Mcl1-Noxa inh 77 (no result: Bim-Mcl-1)
Cc1c(N=Nc2c(-c3ccc([N+](=O)[O-])cc3)[nH]n(C(N)=S)c2=O)cccc1[N+](=O)[O-]	Mcl1 Bid PPI 97.8, 14-3-3 Bad inh 91.6, Mcl1-Noxa inh 115.7
